# In article PMC5540273 (PLoS ONE, 2017):
# Where “and” joins values, the source holds several entries; their conditions need not be identical. Equal values may be shown once. Read-outs that look alike come from different tables or passages of the source.
# What was measured:
# NEK6 = conditions: concentration: 1 μM, replicates: in singlicate, n = 1
# NEK7 = conditions: concentration: 1 μM, replicates: in singlicate; n = 1
# NEK9 = conditions: concentration: 1 μM, replicates: in singlicate, n = 1
# NIK = system: T1, NIK; conditions: concentration: 1 μM, replicates: in singlicate, n = 1
# T1 construct: gene MAP3K14
# NIM1 = system: T2, NIM1; conditions: concentration: 1 μM, replicates: in singlicate, n = 1
# T2 construct: gene MGC42105
# NLK = conditions: concentration: 1 μM, replicates: in singlicate; n = 1
# OSR1 = system: T3, OSR1; conditions: concentration: 1 μM, replicates: in singlicate, n = 1
# T3 construct: gene OXSR1
# PAK1 = conditions: concentration: 1 μM, replicates: in singlicate, n = 1
# PAK2 = conditions: concentration: 1 μM, replicates: in singlicate, n = 1
# PAK3 = conditions: concentration: 1 μM, replicates: in singlicate, n = 1
# PAK4 = conditions: concentration: 1 μM, replicates: in singlicate, n = 1
# PAK6 = conditions: concentration: 1 μM, replicates: in singlicate, n = 1
# PAK7 = conditions: concentration: 1 μM, replicates: in singlicate, n = 1
# PCTK1 = system: T4, PCTK1; conditions: concentration: 1 μM, replicates: in singlicate, n = 1
# T4 construct: gene CDK16
# PCTK2 = system: T5, PCTK2; conditions: concentration: 1 μM, replicates: in singlicate, n = 1
# T5 construct: gene CDK17
# PCTK3 = system: T6, PCTK3; conditions: concentration: 1 μM, replicates: in singlicate; n = 1
# T6 construct: gene CDK18
# PDGFRA = conditions: concentration: 1 μM, replicates: in singlicate, n = 1
# PDGFRB = conditions: concentration: 1 μM, replicates: in singlicate, n = 1
# PDPK1 = conditions: concentration: 1 μM, replicates: in singlicate, n = 1
# PFTAIRE2 = conditions: concentration: 1 μM, replicates: in singlicate; n = 1
# 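Further: KINOMEscan kinase panel screen.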
structure (smiles),measurement,setting,value
COc1cc2ncn(-c3cc(OCc4sccc4Cl)c(C(N)=O)s3)c2cc1OC [GSK448459],%Inh,NEK6,0%
same,%Inh,NEK7,0%
same,%Inh,NEK9,0%
same,%Inh,NIK,22%
same,%Inh,NIM1,30%
same,%Inh,NLK,0%
same,%Inh,OSR1,11%
same,%Inh,PAK1,17%
same,%Inh,PAK2,10%
same,%Inh,PAK3,20%
same,%Inh,PAK4,0%
same,%Inh,PAK6,6%
same,%Inh,PAK7,0%
same,%Inh,PCTK1,4%
same,%Inh,PCTK2,0%
same,%Inh,PCTK3,13%
same,%Inh,PDGFRA,25%
same,%Inh,PDGFRB,76%
same,%Inh,PDPK1,0%
same,%Inh,PFTAIRE2,0%
O=c1cc(N2CCOCC2)nc2n(Cc3cccc(F)c3)ccn12 [GSK2297430],%Inh,NEK6,0%
same,%Inh,NEK7,0%
same,%Inh,NEK9,7%
same,%Inh,NIK,7%
same,%Inh,NIM1,0%
same,%Inh,NLK,0%
same,%Inh,OSR1,1%
same,%Inh,PAK1,18%
same,%Inh,PAK2,9%
same,%Inh,PAK3,79%
same,%Inh,PAK4,0%
same,%Inh,PAK6,0%
same,%Inh,PAK7,0%
same,%Inh,PCTK1,5%
same,%Inh,PCTK2,0%
same,%Inh,PCTK3,27%
same,%Inh,PDGFRA,0%
same,%Inh,PDGFRB,12%
same,%Inh,PDPK1,32%
same,%Inh,PFTAIRE2,7%
O=C(Nc1n[nH]c2cc(-c3cccc(F)c3)ccc12)C1CC1 [SB-735464],%Inh,NEK6,3%
same,%Inh,NEK7,0%
same,%Inh,NEK9,0%
same,%Inh,NIK,9%
same,%Inh,NIM1,12%
same,%Inh,NLK,86%
same,%Inh,OSR1,0%
same,%Inh,PAK1,0%
same,%Inh,PAK2,30%
same,%Inh,PAK3,44%
same,%Inh,PAK4,0%
same,%Inh,PAK6,0%
same,%Inh,PAK7,0%
same,%Inh,PCTK1,5%
same,%Inh,PCTK2,6%
same,%Inh,PCTK3,0%
same,%Inh,PDGFRA,42%
same,%Inh,PDGFRB,67%
same,%Inh,PDPK1,0%
same,%Inh,PFTAIRE2,26%
O=C(NOCC1CC1)c1ccc(F)c(F)c1Nc1ccc(I)cc1Cl,%Inh,NEK6,0%
same,%Inh,NEK7,0%
same,%Inh,NEK9,0%
same,%Inh,NIK,0%
same,%Inh,NIM1,0%
same,%Inh,NLK,0%
same,%Inh,OSR1,0%
same,%Inh,PAK1,0%
same,%Inh,PAK2,0%
same,%Inh,PAK3,0%
same,%Inh,PAK4,0%
same,%Inh,PAK6,0%
same,%Inh,PAK7,3%
same,%Inh,PCTK1,0%
same,%Inh,PCTK2,0%
same,%Inh,PCTK3,1%
same,%Inh,PDGFRA,0%
same,%Inh,PDGFRB,8%
same,%Inh,PDPK1,0%
same,%Inh,PFTAIRE2,0%
Cc1cccc(-c2nc(-c3ccc(S(C)(=O)=O)cc3)sc2-c2ccncc2)c1,%Inh,NEK6,14%
same,%Inh,NEK7,0%
same,%Inh,NEK9,16%
same,%Inh,NIK,0%
same,%Inh,NIM1,0%
same,%Inh,NLK,64%
same,%Inh,OSR1,0%
same,%Inh,PAK1,14%
same,%Inh,PAK2,0%
same,%Inh,PAK3,9%
same,%Inh,PAK4,10%
same,%Inh,PAK6,18%
same,%Inh,PAK7,0%
same,%Inh,PCTK1,0%
same,%Inh,PCTK2,0%
same,%Inh,PCTK3,0%
same,%Inh,PDGFRA,10%
same,%Inh,PDGFRB,0%
same,%Inh,PDPK1,26%
same,%Inh,PFTAIRE2,10%
NS(=O)(=O)CCc1cccc(Nc2nccc(-c3c(-c4cccc(NC(=O)c5c(F)cccc5F)c4)nn4ccccc34)n2)c1 [GSK336735],%Inh,NEK6,8%
same,%Inh,NEK7,11%
same,%Inh,NEK9,57%
same,%Inh,NIK,4%
same,%Inh,NIM1,15%
same,%Inh,NLK,84%
same,%Inh,OSR1,10%
same,%Inh,PAK1,26%
same,%Inh,PAK2,12%
same,%Inh,PAK3,36%
same,%Inh,PAK4,0%
same,%Inh,PAK6,16%
same,%Inh,PAK7,4%
same,%Inh,PCTK1,10%
same,%Inh,PCTK2,0%
same,%Inh,PCTK3,23%
same,%Inh,PDGFRA,90.1%
same,%Inh,PDGFRB,100%
same,%Inh,PDPK1,1%
same,%Inh,PFTAIRE2,25%
CN(C1=C(c2ccccc2)C(=O)NC1=O)c1ccccc1 [SB-334860],%Inh,NEK6,15%
same,%Inh,NEK7,0%
same,%Inh,NEK9,17%
same,%Inh,NIK,0%
same,%Inh,NIM1,34%
same,%Inh,NLK,35%
same,%Inh,OSR1,4%
same,%Inh,PAK1,0%
same,%Inh,PAK2,0%
same,%Inh,PAK3,0%
same,%Inh,PAK4,5%
same,%Inh,PAK6,0%
same,%Inh,PAK7,18%
same,%Inh,PCTK1,5%
same,%Inh,PCTK2,8%
same,%Inh,PCTK3,11%
same,%Inh,PDGFRA,0%
same,%Inh,PDGFRB,19%
same,%Inh,PDPK1,5%
same,%Inh,PFTAIRE2,27%
O=C1NC(=O)C(N2CCc3ccccc32)=C1c1cccc(Cl)c1 [SB-408010],%Inh,NEK6,9%
same,%Inh,NEK7,0%
same,%Inh,NEK9,0%
same,%Inh,NIK,0%
same,%Inh,NIM1,0%
same,%Inh,NLK,12%
same,%Inh,OSR1,0%
same,%Inh,PAK1,9%
same,%Inh,PAK2,44%
same,%Inh,PAK3,0%
same,%Inh,PAK4,13%
same,%Inh,PAK6,13%
same,%Inh,PAK7,6%
same,%Inh,PCTK1,0%
same,%Inh,PCTK2,0%
same,%Inh,PCTK3,16%
same,%Inh,PDGFRA,9%
same,%Inh,PDGFRB,5%
same,%Inh,PDPK1,0%
same,%Inh,PFTAIRE2,0%
NCCNS(=O)(=O)c1ccc(-c2ccnc3[nH]ccc23)cc1 [GSK977617],%Inh,NEK6; 1 µM,4% and 0%
same,%Inh,NEK7,0%
same,%Inh,NEK9; 1 µM,22% and 16%
same,%Inh,NIK; 1 µM,19% and 7%
same,%Inh,NIM1; 1 µM,0% and 26%
same,%Inh,NLK,0%
same,%Inh,OSR1; 1 µM,63% and 52%
same,%Inh,PAK1; 1 µM,66% and 43%
same,%Inh,PAK2; 1 µM,65% and 41%
same,%Inh,PAK3; 1 µM,90.6% and 78%
same,%Inh,PAK4; 1 µM,82% and 75%
same,%Inh,PAK6; 1 µM,73% and 61%
same,%Inh,PAK7; 1 µM,90.8% and 77%
same,%Inh,PCTK1; 1 µM,1% and 2%
same,%Inh,PCTK2; 1 µM,7% and 0%
same,%Inh,PCTK3,0%
same,%Inh,PDGFRA; 1 µM,11% and 10%
same,%Inh,PDGFRB; 1 µM,80% and 65%
same,%Inh,PDPK1; 1 µM,11% and 0%
same,%Inh,PFTAIRE2,25%
Cc1c(Cn2c(C)nn3c(=O)cc(N4CCOC(C)C4)nc23)cccc1C(F)(F)F (centres unmarked) [GSK2344444],%Inh,NEK6,0%
same,%Inh,NEK7,1%
same,%Inh,NEK9,14%
same,%Inh,NIK,12%
same,%Inh,NIM1,3%
same,%Inh,NLK,0%
same,%Inh,OSR1,23%
same,%Inh,PAK1,0%
same,%Inh,PAK2,0%
same,%Inh,PAK3,20%
same,%Inh,PAK4,0%
same,%Inh,PAK6,0%
same,%Inh,PAK7,0%
same,%Inh,PCTK1,6%
same,%Inh,PCTK2,0%
same,%Inh,PCTK3,8%
same,%Inh,PDGFRA,0%
same,%Inh,PDGFRB,18%
same,%Inh,PDPK1,8%
same,%Inh,PFTAIRE2,16%
